Measurements as given in the supplement of paper PMC10849652.
Of roughly 7,900 targets only a part is listed; those with a hit were picked by preference. About 0.6% of all pairs of compound and target were hits. Values without a mark were called inactive.

Legend:
Assay in all cases: log2 fold change, soluble protein after heating vs DMSO (PISA); higher = thermal stabilisation; K562 cells, 10 uM, 30 min; active = over 0.2 and 3.5 SD of the protein, either way, in both replicates (recomputed)
[1] = compound: CS(=O)(=O)c1ccc(-c2cnc(N)c(C(=O)Nc3ccccc3)n2)cc1
How it was run: (§1)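 K562 cells at 2×10^6 cells/mL were given 10 μM compound for 30 min. Aliquots then went through 3 min of heating across 48°C-58°C, were pooled, and were extracted in PBS with 0.5% NP-40 at 4°C, and the supernatant after 21,000xg for 90 min was quantified by TMTpro 16plex LC-MS/MS with channel sums equalised. Thermal stability relative to control samples, from duplicates, is given as log2 fold change.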

[2] = compound: C[C@@H](Oc1cc(-c2cnn(C3CCNCC3)c2)cnc1N)c1c(Cl)ccc(F)c1Cl [crizotinib]
How it was run: as §1

[3] = compound: C[C@@H]1COCCN1C2=NC(=NC(=C2)C3(CC3)S(=O)(=O)C)C4=C5C=CNC5=CC=C4
How it was run: as §1

[4] = compound: C[C@H](C1=CC=C(C=C1)C(=O)NC2=C3C=CNC3=NC=C2)N
How it was run: as §1

[5] = compound: C[C@H](Nc1ncnc2nc[nH]c12)c1cc2cccc(Cl)c2c(=O)n1-c1ccccc1 [duvelisib]
How it was run: as §1

[6] = compound: Cc1cc(Nc2cc(CN3CCOCC3)c3nc(C)c(Cc4ccc(Cl)cc4F)n3n2)n[nH]1 [gandotinib]
How it was run: as §1

[7] = compound: Cc1cc(Nc2cc(N3CCN(C)CC3)nc(Sc3ccc(NC(=O)C4CC4)cc3)n2)n[nH]1 [tozasertib]
How it was run: as §1

[8] = compound: Cc1cc(SCc2sc(-c3ccc(C(F)(F)F)cc3)nc2C)ccc1OCC(=O)O
How it was run: as §1

[9] = compound: Cc1ccc(-n2nc(C(C)(C)C)cc2NC(=O)Nc2ccc(OCCN3CCOCC3)c3ccccc23)cc1 [doramapimod]
How it was run: as §1

[10] = compound: Cc1ccc(C(=O)N(CCCN)[C@@H](c2nc3cc(Cl)ccc3c(=O)n2Cc2ccccc2)C(C)C)cc1 [ispinesib]
How it was run: as §1

[11] = compound: Cc1ccc(NC(=O)c2ccc(CN3CC[C@H](N(C)C)C3)c(C(F)(F)F)c2)cc1Nc1nccc(-c2cncnc2)n1 [bafetinib]
How it was run: as §1

[12] = compound: Cc1cccc(CC(=O)N2CCc3c2ccc(-c2cn(C)c4ncnc(N)c24)c3F)n1
How it was run: as §1

[13] = compound: Cc1cn(-c2cc(NC(=O)c3ccc(C)c(Nc4nccc(-c5cccnc5)n4)c3)cc(C(F)(F)F)c2)cn1 [nilotinib]
How it was run: as §1

[14] = compound: Cc1nc(Nc2n[nH]c3c2CN(C(=O)N[C@H](CN(C)C)c2ccccc2)C3(C)C)c2sccc2n1
How it was run: as §1

[15] = compound: Cc1nc(Nc2ncc(C(=O)Nc3c(C)cccc3Cl)s2)cc(N2CCN(CCO)CC2)n1 [dasatinib]
How it was run: as §1

[16] = compound: Cc1ncc(-c2ccnc(Nc3ccc(S(C)(=O)=O)cc3)n2)n1C(C)C
How it was run: as §1

[17] = compound: Cn1cc(-c2ccc3c(c2)CCN3C(=O)Cc2cccc(C(F)(F)F)c2)c2c(N)ncnc21
How it was run: as §1

[18] = compound: Cn1cc(-c2ccc3nnc(C(F)(F)c4ccc5ncccc5c4)n3n2)cn1
How it was run: as §1

[19] = compound: Cn1cncc1[C@@](N)(c1ccc(Cl)cc1)c1ccc2c(c1)c(-c1cccc(Cl)c1)cc(=O)n2C [tipifarnib]
How it was run: as §1

[20] = compound: FC(F)(F)c1ccc(/C=C/c2nc(COc3ccc(CCCCn4ccnn4)cc3)co2)cc1 [mubritinib]
How it was run: as §1

Chain of UniProt Q9NR22 (Q9NR22 whole entry, looked up): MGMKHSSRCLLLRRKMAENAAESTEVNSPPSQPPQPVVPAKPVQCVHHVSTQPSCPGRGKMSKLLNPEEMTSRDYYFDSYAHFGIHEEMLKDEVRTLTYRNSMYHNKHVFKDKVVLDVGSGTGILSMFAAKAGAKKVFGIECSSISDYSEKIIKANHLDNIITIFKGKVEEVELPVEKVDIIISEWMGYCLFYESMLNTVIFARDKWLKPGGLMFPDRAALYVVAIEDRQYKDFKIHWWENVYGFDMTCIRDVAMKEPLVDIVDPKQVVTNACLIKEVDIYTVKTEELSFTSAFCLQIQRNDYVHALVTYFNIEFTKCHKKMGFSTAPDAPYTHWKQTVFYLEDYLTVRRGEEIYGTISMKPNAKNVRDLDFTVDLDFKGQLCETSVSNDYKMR
Chain of UniProt Q16512 (Q16512 whole entry, looked up): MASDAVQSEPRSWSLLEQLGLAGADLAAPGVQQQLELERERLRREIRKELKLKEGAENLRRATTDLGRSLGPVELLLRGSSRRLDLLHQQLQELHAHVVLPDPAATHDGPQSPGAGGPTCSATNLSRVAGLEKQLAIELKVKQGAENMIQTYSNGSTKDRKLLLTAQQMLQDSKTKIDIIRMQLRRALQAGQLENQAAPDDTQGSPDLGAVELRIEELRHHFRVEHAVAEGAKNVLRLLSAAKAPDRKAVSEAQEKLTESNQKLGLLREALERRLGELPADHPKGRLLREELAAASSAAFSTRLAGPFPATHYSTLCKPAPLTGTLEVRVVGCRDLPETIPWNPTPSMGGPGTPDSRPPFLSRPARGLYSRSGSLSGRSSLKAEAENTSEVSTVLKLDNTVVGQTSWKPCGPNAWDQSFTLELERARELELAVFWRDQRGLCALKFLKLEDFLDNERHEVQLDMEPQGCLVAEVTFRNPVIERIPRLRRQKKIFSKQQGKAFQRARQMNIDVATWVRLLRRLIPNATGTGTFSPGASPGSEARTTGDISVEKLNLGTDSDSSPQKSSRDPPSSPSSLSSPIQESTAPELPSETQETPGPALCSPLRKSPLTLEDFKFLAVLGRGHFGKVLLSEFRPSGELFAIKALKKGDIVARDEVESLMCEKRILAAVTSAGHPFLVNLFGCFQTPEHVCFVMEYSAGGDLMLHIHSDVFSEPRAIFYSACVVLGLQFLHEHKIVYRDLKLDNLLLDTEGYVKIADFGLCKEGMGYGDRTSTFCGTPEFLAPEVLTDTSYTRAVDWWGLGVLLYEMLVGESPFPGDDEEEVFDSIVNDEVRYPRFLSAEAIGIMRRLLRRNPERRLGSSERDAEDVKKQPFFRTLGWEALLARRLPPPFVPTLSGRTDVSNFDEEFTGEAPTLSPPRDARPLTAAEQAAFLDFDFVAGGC
Chain of UniProt Q13131 (Q13131 whole entry, looked up): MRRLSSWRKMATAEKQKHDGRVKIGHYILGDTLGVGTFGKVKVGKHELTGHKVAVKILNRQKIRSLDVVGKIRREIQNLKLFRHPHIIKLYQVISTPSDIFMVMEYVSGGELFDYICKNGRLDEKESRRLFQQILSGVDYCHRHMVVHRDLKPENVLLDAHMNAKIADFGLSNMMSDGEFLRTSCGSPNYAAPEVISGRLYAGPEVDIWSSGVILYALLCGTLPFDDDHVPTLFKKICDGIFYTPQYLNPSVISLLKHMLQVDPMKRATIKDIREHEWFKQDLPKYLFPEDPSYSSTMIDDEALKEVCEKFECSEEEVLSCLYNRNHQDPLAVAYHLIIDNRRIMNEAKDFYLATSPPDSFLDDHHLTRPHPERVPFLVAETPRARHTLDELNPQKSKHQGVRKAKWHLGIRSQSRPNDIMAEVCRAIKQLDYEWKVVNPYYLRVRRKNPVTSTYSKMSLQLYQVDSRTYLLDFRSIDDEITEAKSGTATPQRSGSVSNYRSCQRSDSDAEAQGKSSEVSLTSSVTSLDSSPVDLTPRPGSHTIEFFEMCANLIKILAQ
Chain of UniProt Q6L8Q7 (Q6L8Q7 whole entry, looked up): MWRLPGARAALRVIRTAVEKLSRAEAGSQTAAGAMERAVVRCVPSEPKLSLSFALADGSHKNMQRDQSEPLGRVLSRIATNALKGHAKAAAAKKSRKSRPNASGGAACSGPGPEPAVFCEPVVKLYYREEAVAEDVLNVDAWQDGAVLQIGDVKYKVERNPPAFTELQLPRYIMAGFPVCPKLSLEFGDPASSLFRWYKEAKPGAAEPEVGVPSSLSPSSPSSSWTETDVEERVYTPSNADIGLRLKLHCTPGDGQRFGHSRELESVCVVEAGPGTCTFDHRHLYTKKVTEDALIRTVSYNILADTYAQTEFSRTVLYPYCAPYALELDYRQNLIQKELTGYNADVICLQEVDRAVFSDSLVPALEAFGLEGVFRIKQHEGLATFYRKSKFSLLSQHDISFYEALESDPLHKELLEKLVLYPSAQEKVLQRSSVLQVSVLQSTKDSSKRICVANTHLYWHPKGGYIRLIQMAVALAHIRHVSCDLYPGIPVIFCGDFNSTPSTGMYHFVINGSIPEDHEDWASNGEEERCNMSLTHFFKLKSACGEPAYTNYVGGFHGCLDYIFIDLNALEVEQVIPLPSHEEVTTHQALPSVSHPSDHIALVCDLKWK
Chain of UniProt P29590 (P29590 whole entry, looked up): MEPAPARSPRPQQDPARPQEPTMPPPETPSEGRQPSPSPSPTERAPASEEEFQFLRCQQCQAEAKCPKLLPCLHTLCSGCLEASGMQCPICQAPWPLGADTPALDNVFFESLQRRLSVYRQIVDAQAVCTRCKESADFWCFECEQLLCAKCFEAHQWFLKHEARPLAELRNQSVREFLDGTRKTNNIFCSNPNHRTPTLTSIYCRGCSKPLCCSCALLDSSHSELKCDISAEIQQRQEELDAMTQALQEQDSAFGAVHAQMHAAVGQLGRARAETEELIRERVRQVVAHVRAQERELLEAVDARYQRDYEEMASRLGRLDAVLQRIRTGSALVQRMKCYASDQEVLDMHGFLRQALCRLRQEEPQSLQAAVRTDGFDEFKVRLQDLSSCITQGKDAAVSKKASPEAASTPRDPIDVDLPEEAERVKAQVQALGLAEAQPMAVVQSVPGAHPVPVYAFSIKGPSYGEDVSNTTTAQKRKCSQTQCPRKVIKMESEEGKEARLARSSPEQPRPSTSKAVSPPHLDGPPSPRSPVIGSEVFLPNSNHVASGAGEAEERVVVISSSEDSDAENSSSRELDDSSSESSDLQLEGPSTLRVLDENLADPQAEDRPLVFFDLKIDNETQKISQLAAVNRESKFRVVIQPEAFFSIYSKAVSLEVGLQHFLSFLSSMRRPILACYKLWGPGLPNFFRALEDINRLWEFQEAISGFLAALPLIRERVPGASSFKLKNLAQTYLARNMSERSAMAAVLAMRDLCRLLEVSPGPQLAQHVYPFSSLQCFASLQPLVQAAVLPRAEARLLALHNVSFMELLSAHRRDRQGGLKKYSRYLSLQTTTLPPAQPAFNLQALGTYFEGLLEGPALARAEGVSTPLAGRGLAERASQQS
Chain of UniProt P49585 (P49585 whole entry, looked up): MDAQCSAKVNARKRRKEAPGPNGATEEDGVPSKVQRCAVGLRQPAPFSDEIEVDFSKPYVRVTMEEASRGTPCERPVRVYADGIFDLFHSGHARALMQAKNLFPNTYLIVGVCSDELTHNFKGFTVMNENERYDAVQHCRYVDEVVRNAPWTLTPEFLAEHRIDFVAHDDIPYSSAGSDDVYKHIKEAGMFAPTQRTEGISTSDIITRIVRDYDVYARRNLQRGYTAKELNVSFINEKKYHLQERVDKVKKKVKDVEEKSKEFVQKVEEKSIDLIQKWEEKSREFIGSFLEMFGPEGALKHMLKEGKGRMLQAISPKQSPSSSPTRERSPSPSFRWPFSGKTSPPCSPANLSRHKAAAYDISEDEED
Chain of UniProt O75439 (O75439 whole entry, looked up): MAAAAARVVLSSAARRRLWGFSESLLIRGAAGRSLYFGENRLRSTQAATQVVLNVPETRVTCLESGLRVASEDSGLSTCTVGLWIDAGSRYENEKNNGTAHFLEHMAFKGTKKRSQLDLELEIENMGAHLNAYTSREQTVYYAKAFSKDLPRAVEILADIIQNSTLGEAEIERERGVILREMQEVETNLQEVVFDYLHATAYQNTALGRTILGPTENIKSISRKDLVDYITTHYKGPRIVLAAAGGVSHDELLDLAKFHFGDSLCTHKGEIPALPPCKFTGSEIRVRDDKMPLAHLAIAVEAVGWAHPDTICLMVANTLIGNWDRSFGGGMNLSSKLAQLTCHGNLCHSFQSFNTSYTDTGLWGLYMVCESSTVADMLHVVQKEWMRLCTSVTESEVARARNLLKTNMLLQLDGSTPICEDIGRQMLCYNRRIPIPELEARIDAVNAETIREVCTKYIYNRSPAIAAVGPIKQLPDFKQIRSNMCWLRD
Chain of UniProt Q8N4L2 (Q8N4L2 whole entry, looked up): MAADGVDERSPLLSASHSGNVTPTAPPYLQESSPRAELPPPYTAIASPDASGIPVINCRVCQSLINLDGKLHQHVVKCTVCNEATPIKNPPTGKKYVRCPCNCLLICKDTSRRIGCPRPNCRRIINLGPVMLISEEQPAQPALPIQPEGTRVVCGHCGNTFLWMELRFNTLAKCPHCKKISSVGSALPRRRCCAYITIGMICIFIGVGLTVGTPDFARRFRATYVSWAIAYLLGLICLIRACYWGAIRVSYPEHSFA
Chain of UniProt Q53EL6 (Q53EL6 whole entry, looked up): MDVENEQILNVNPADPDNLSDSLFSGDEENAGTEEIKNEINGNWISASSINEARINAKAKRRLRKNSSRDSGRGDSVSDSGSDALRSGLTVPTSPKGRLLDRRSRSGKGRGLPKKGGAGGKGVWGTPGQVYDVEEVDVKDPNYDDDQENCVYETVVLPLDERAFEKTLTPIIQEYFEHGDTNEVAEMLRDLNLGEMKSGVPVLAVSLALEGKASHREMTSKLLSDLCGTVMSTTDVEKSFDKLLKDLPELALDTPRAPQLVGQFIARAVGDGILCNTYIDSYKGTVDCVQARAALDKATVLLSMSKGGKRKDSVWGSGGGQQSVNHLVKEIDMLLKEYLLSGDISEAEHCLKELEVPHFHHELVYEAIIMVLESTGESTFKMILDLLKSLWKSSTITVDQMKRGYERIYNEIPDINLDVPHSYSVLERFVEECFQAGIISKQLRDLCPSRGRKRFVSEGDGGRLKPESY

Target | log2 fold change [1] | log2 fold change [2] | log2 fold change [3] | log2 fold change [4] | log2 fold change [5] | log2 fold change [6] | log2 fold change [7] | log2 fold change [8] | log2 fold change [9] | log2 fold change [10] | log2 fold change [11] | log2 fold change [12] | log2 fold change [13] | log2 fold change [14] | log2 fold change [15] | log2 fold change [16] | log2 fold change [17] | log2 fold change [18] | log2 fold change [19] | log2 fold change [20]
PCYT1A (UniProt P49585) | -0.031 | -0.032 | 0.092 | -0.097 | 0.081 | -0.148 | 0.072 | 0.094 | -0.008 | 0.003 | -0.142 | 0.035 | -1.47 (active) | -0.129 | -0.185 | -0.04 | 0.033 | 0.001 | 0.006 | 0.176
PRMT8 (UniProt Q9NR22) | -0.046 | -0.03 | -0.043 | 0.024 | 0.012 | -0.047 | -0.024 | 0.045 | -0.021 | 0.13 | 0.002 | 0.032 | -0.036 | 0.048 | -0.064 | 0.02 | 0.064 | -0.066 | -0.136 | 0.035
PML (UniProt P29590) | -0.011 | 0.017 | 0.025 | -0.027 | 0.072 | -0.019 | 0.07 | -0.051 | -0.054 | -0.027 | -0.078 | 0.029 | -0.035 | -0.046 | -0.036 | -0.037 | -0.047 | -0.003 | 0.014 | -0.023
POLR2G (UniProt P62487) | 0.006 | 0.257 | 0.111 | 0.125 | 0.087 | 0.191 | -0.051 | -0.026 | -0.016 | 0.035 | -0.048 | -0.038 | 0.012 | 0.188 | 0.054 | 0.202 | 0.009 | 0.002 | 0 | 0.065
PMPCB (UniProt O75439) | 0.012 | 0.015 | 0.054 | -0.081 | 0.055 | -0.096 | -0.019 | -0.019 | 0.009 | -0.034 | 0.035 | 0.025 | -0.054 | 0.089 | 0.098 | -0.04 | 0.105 | 0.046 | 0.269 (active) | 0.053
PAK4 (UniProt O96013) | -0.028 | -0.033 | 0.058 | -0.017 | 0.037 | -0.028 | -0.013 | 0.021 | -0.042 | -0.111 | -0.072 | 0.011 | -0.016 | 0.352 (active) | -0.068 | 0.01 | 0.04 | 0.007 | 0.015 | -0.092
PEX11B (UniProt O96011) | -0.042 | 0.02 | 0.148 | -0.012 | 0.081 | -0.073 | 0.065 | 0.014 | 0.002 | 0.07 | -0.022 | 0.081 | 0.04 | 0.041 | -0.071 | -0.043 | 0.049 | 0.01 | -0.063 | 0.058
PRKCG (UniProt P05129) | 0.078 | -0.005 | 0.188 | 0.028 | 0.244 | -0.149 | -0.04 | 0.11 | -0.029 | 0 | -0.012 | 0.067 | 0.019 | -0.385 | 0.022 | 0.018 | 0.015 | -0.132 | -0.095 | 0.047
PRKAA1 isoform 2 (UniProt Q13131) | 0 | -0.156 | -0.007 | -0.011 | 0.055 | -0.235 (active) | -0.044 | -0.036 | -0.019 | -0.003 | -0.096 | 0.035 | -0.029 | -0.206 (active) | -0.069 | -0.011 | 0.082 | 0.028 | -0.012 | -0.012
PLA2G15 (UniProt Q8NCC3) | 0 | -0.163 | -0.008 | 0.015 | -0.038 | -0.036 | -0.075 | -0.016 | 0.015 | -0.055 | -0.175 | 0.05 | -0.001 | -0.025 | -0.036 | -0.028 | 0.002 | 0.09 | 0.084 | -0.05
PELP1 (UniProt Q8IZL8) | -0.006 | -0.012 | -0.107 | -0.024 | -0.055 | -0.282 | -0.012 | 0.111 | 0.019 | 0.004 | 0.005 | -0.115 | -0.007 | 0.007 | 0.004 | -0.047 | 0.064 | -0.034 | 0.063 | -0.009
PKN1 isoform 2 (UniProt Q16512) | 0.03 | -0.233 | -0.015 | -0.12 | 0.001 | -0.165 | -0.052 | 0.075 | 0.022 | -0.065 | -0.006 | 0.038 | -0.044 | -0.705 (active) | -0.154 | -0.019 | -0.02 | -0.008 | -0.046 | 0.098
PDCD4 (UniProt Q53EL6) | 0.096 | 0.09 | 0.303 | 0.007 | 0.133 | -0.141 | 0.126 | 0.066 | -0.047 | 0.039 | 0.065 | -0.014 | 0.017 | 0.025 | -0.144 | 0.144 | 0.022 | 0.077 | -0.172 | 0.104
PDE12 (UniProt Q6L8Q7) | 0.047 | 0.032 | 0.088 | -0.133 | 0.069 | 0.027 | -0.007 | 0 | -0.027 | 0.065 | -0.013 | 0.002 | -0.004 | 0.017 | -0.061 | -0.006 | 0.067 | 0.066 | -0.078 | 0.066
PIP4P2 (UniProt Q8N4L2) | -0.057 | -0.3 (active) | 0.013 | -0.058 | 0.068 | 0.017 | -0.041 | 0.013 | -0.032 | -0.569 (active) | -0.083 | -0.111 | 0.013 | -0.003 | 0.055 | -0.026 | -0.03 | 0.014 | 0.024 | 0.005
POLR2I (UniProt P36954) | 0.003 | 0.334 | 0.052 | 0.001 | 0.085 | 0.336 | -0.086 | -0.032 | -0.047 | 0.127 | -0.044 | 0.024 | -0.026 | 0.233 | 0.079 | 0.338 | -0.029 | 0.021 | 0.072 | -0.054
